This is a sample that favours compounds with a hit; in the whole collection about 12% have one here.
USP28 inh – inhibitors of human USP28 deubiquitinase; Ubiquitin carboxyl-terminal hydrolase 28 (Homo sapiens), Q96RU2; 3% of 47,000 active; inhibition, % at 25 µM; purified USP28, Ub-rhodamine cleavage fluorescence, 30 min; AID 1645857, 2021
Target sequence (Q96RU2 whole entry, looked up): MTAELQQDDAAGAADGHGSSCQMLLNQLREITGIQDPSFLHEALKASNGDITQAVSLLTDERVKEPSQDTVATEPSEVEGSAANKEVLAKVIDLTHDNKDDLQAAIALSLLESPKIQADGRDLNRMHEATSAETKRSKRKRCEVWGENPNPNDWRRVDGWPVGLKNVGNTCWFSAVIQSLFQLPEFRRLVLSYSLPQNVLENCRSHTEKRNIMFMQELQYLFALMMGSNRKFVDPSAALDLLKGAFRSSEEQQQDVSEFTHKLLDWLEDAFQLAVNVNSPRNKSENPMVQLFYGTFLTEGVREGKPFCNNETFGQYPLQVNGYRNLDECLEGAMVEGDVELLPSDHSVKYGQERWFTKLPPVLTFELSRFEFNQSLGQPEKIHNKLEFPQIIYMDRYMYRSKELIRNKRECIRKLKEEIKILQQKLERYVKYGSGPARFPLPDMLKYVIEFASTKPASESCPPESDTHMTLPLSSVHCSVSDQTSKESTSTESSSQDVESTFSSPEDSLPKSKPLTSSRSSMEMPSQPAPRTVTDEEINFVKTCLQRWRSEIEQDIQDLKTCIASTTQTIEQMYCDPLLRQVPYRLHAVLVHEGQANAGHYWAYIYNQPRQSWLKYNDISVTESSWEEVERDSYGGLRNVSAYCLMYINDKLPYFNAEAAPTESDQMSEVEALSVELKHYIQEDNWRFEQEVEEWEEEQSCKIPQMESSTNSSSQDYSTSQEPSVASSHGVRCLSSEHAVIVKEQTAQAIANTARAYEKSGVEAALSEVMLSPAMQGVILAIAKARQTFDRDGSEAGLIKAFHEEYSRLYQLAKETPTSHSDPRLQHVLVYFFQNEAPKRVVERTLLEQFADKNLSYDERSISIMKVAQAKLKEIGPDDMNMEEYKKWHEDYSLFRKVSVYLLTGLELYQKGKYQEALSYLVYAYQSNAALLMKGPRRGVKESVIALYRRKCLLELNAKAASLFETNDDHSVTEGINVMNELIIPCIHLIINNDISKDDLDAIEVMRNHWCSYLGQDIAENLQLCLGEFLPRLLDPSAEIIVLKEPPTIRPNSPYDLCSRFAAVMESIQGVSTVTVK
USP17 block – inhibitors of human USP17 deubiquitinase; 6.5% of 47,000 active; Ubiquitin carboxyl-terminal hydrolase 17-like protein 5 (Homo sapiens), A8MUK1; AID 1645855, 2021; purified USP17, Ub-rhodamine cleavage fluorescence, 3 h; inhibition, % at 50 µM
OTUD3 inh – inhibitors of human OTUD3 deubiquitinase; OTU domain-containing protein 3 (Homo sapiens), Q5T2D3; inhibition, % at 25 µM; purified OTUD3, Ub-rhodamine fluorescence, 2 h; 0.7% of 47,000 active
USP30 inh – inhibitors of human USP30 deubiquitinase. 5.3% of 47,000 active. purified USP30, Ub-rhodamine cleavage fluorescence. AID 1645860, 2021. inhibition, % at 25 µM. Ubiquitin carboxyl-terminal hydrolase 30 (Homo sapiens), Q70CQ3
Numbers without * were called inactive. Rule as the data show it: active = inhibition above about 30%; inactive = the rest.

How did O=C(Nc1ccccc1)N1CCCC2(CCCN2Cc2ccccc2F)C1 (centres undefined) do in these assays?
USP28 inh: -0.5; USP17 block: 3.1; OTUD3 inh: 16.4; USP30 inh: 31.7*

What do the screens show for `Cc1ccc(C(=O)Nc2nccnc2C(=O)NCc2ccccc2F)cc1`?
USP28 inh: -1.5; USP17 block: 22.8; OTUD3 inh: -7.1; USP30 inh: -9.4

How did O=C(CCc1c[nH]c2ccccc12)Nc1ccc(Br)cc1F do in these assays?
USP28 inh: 42.3*; USP17 block: 14.3; OTUD3 inh: 16.7; USP30 inh: 17.3

Results for c1ccc(-n2nnc(-c3noc(-c4ccco4)n3)c2-c2ccncc2)cc1 ?
USP28 inh: 4.1; USP17 block: 16.6; OTUD3 inh: 5.1; USP30 inh: 18.3

How did CCCc1cc(C2CCCN2S(=O)(=O)c2ccc3c(c2)OCCN3C(C)=O)no1 (centres undefined) do in these assays?
USP28 inh: 49.0*; USP17 block: -6.3; OTUD3 inh: -11.9; USP30 inh: -0.4

Results for Cc1ccccc1OCC(=O)NCc1cnn2ccccc12 ?
USP28 inh: -0.5; USP17 block: 4.5; OTUD3 inh: -3.7; USP30 inh: -20.7

What do the screens show for `c1ccc(-n2nnc(-c3noc(-c4cccnc4)n3)c2-c2ccncc2)cc1`?
USP28 inh: 11.4; USP17 block: 16.3; OTUD3 inh: 8.9; USP30 inh: 53.9*

What do the screens show for `CC(C)CCNC(=O)C1CCN(c2nc3cccnc3n(Cc3ccccc3)c2=O)CC1`?
USP28 inh: -25.1; USP17 block: -16.4; OTUD3 inh: -7.5; USP30 inh: -72.8

Results for COc1cccc(C(=O)Nc2nc(-c3ccco3)c(-c3ccco3)s2)c1 ?
USP28 inh: 0.0; USP17 block: 43.6*; OTUD3 inh: 24.9; USP30 inh: -169.8

What do the screens show for `CN(C)CCN1CCOCC2(CCCN(C(=O)c3ccc4ncccc4c3)C2)C1` (centres undefined)?
USP28 inh: -5.8; USP17 block: -26.7; OTUD3 inh: 0.1; USP30 inh: -24.4

Results for O=C(c1ccc(F)cc1)N1CCN(Cc2nnnn2-c2cccc(F)c2)CC1 ?
USP28 inh: 6.7; USP17 block: -0.1; OTUD3 inh: 5.7; USP30 inh: 22.9

Results for CCCCN(CC)c1ncnc2c1sc1nc(-c3ccco3)c3c(c12)CC(C)(C)OC3 ?
USP28 inh: 11.6; USP17 block: 53.4*; OTUD3 inh: 10.5; USP30 inh: -33.9

Results for CC1CCCCC1NCC(=O)NC(c1ccccc1)c1ccccc1 (centres undefined) ?
USP28 inh: 13.6; USP17 block: 10.3; OTUD3 inh: 16.9; USP30 inh: 32.1*

How did Cc1cc2nc(C(C)NC(=O)c3cc(C4CC4)nn3C)cc(=O)n2[nH]1 (centres undefined) do in these assays?
USP28 inh: 10.1; USP17 block: 7.4; OTUD3 inh: 16.4; USP30 inh: 36.0*

How did CC(C)CC1NC(=O)C2CCCN2C1=O (centres undefined) do in these assays?
USP28 inh: 50.6*; USP17 block: 70.9*; OTUD3 inh: 33.3*; USP30 inh: 18.4

What do the screens show for `Cn1c(=O)c2c(nc(SCc3nnc(-c4ccccc4)o3)n2Cc2ccc(F)cc2)n(C)c1=O`?
USP28 inh: 33.0*; USP17 block: 59.1*; OTUD3 inh: 28.7; USP30 inh: 62.7*

How did COc1ccc(C2CC(=O)c3cnc(NCC4CCCO4)nc3C2)cc1OC (centres undefined) do in these assays?
USP28 inh: 13.8; USP17 block: 15.9; OTUD3 inh: 15.4; USP30 inh: 30.4*

How did CCN(CC)c1ccc(-c2noc(CN3CCCCC3C)n2)cn1 (centres undefined) do in these assays?
USP28 inh: -28.3; USP17 block: -37.8; OTUD3 inh: -18.3; USP30 inh: -94.9

How did O=C(Nc1cccnc1)c1[nH]nc2c1COc1ccccc1-2 do in these assays?
USP28 inh: -18.2; USP17 block: -62.3; OTUD3 inh: -48.3; USP30 inh: -223.2

How did Cc1ccc(Cn2ccc(NC(=O)c3cc(-c4ccco4)on3)n2)cc1 do in these assays?
USP28 inh: -86.1; USP17 block: 30.4*; OTUD3 inh: 4.8; USP30 inh: -265.8

What do the screens show for `COc1ccc(-n2c(SCC(=O)c3c[nH]c4ccccc34)nnc2-c2ccccc2)cc1OC`?
USP28 inh: -6.4; USP17 block: -7.6; OTUD3 inh: 2.4; USP30 inh: 5.8

How did Cc1ccc(NC(=O)c2nnn(-c3ccccc3)n2)cc1 do in these assays?
USP28 inh: 28.7; USP17 block: 1.0; OTUD3 inh: -3.2; USP30 inh: 12.4

How did Cc1ccc(NC(=O)c2cc(Br)cc3c2OCC3)cc1 do in these assays?
USP28 inh: 2.2; USP17 block: 6.8; OTUD3 inh: -0.1; USP30 inh: 0.8

What do the screens show for `O=C(NCc1ccc2c(c1)OCO2)c1cn2cc(Cl)ccc2n1`?
USP28 inh: -18.5; USP17 block: 47.5*; OTUD3 inh: -4.0; USP30 inh: 28.7

What do the screens show for `CCc1ccc(C2=Nc3ccccc3N3C(=O)c4c(ccc(OC)c4OC)C3C2)cc1` (centres undefined)?
USP28 inh: 3.1; OTUD3 inh: 8.1; USP30 inh: 12.4

Results for CC1(C)OC2=C(C(=O)c3cc(O)cc(O)c3C2=O)c2cc(CO)c(O)cc21 ?
USP28 inh: 27.1; USP17 block: 81.8*; OTUD3 inh: 21.0; USP30 inh: -0.1

How did CS(=O)(=O)c1cn[nH]c1C1CCN(Cc2cccc3cccnc23)C1 (centres undefined) do in these assays?
USP28 inh: -0.1; USP17 block: -12.5; OTUD3 inh: 2.4; USP30 inh: -0.8

Results for O=C1CC(O)C(C2=CC(=O)c3c(O)cccc3C2=O)O1 (centres undefined) ?
USP28 inh: 82.8*; USP17 block: 71.5*; OTUD3 inh: 71.3*; USP30 inh: 8.4

How did COc1ccc2c(c1)C/C(=C/c1ccc(OC)cc1OC)CC2=O do in these assays?
USP28 inh: 4.2; USP17 block: 11.6; OTUD3 inh: 3.7; USP30 inh: 13.8

Results for CCOc1ccc(C(=O)N2CCC(Nc3cccnc3)C2)cc1 (centres undefined) ?
USP28 inh: -92.9; USP17 block: -15.3; OTUD3 inh: -81.3; USP30 inh: -356.6

How did Cc1ccc(S(=O)(=O)N(CC#N)c2nc3nc(C)c(Cl)c(C)n3n2)cc1 do in these assays?
USP28 inh: 33.4*; USP17 block: -1.2; OTUD3 inh: 14.5; USP30 inh: 15.7

How did CC(C(=O)NCCc1ccc(S(N)(=O)=O)cc1)n1sc2ccccc2c1=O (centres undefined) do in these assays?
USP28 inh: 15.9; USP17 block: -0.2; OTUD3 inh: 24.5; USP30 inh: 38.5*

What do the screens show for `O=C(Cn1nc(-c2ccco2)ccc1=O)Nc1cccc(Br)c1`?
USP28 inh: 12.4; USP17 block: 36.7*; OTUD3 inh: 12.8; USP30 inh: 28.9

How did COc1ccc(S(=O)(=O)N2CCCCCC2)cc1NC(=O)c1cccc(Cl)c1 do in these assays?
USP28 inh: -10.2; OTUD3 inh: -1.6; USP30 inh: 5.2

What do the screens show for `COc1cccc2c(C)nc(NC3=NCN(CCc4ccccc4)CN3)nc12`?
USP28 inh: 14.8; USP17 block: 0.4; OTUD3 inh: 12.7; USP30 inh: 33.4*

Results for COCC(=O)N1CCC[C@@H]1Cn1c(C(F)(F)F)cc(=O)c2cc(C)ccc21 ?
USP28 inh: 12.2; USP17 block: 13.4; OTUD3 inh: 12.8; USP30 inh: 14.5

Source: PubChem BioAssay
